From PubChem
Only some compounds are listed: those with a hit (about 19% of all), similar ones and a draw of the others.
DT40 TDP1 no CPT – qHTS for Inhibitors of human tyrosyl-DNA phosphodiesterase 1 (TDP1): qHTS in cells in absence of CPT | AID 686978, 2013 | 15% of 420,000 active | DT40 Tdp1-/- hTDP1 cells, no CPT, ATP luminescence, 48 h | Potency, µM (titrated, usually from 46.2 µM), usual class: inhibitors; also: nearly all actives have a fitted effect of over 55% in size
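Compound effects on proliferation are scored in DT40 Tdp1-/-;hTDP1 cells in the absence of CPT. ATP levels (CellTiter-Glo luminescence) are recorded after a ≥48 hr, 37 °C incubation.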
TGFb SMAD3 inh – blocks TGF-b signaling; HepG2 CAGA-GFP TGF-b/SMAD3 reporter, GFP fluorescence, 18 h; TGF-beta stimulated, 500 pg/mL final; Potency, µM (series often up to 46.1 µM), hits mostly inhibitors; 1.2% of 410,000 active; also: nearly all actives have a fitted effect of over 65% in size
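Cell-based qHTS in HEPG2 carrying a CAGA-GFP Smad reporter; compounds added before 500 pg/mL final TGF-beta, 18 h incubation at 37 degrees C, GFP fluorescence quantified per cell by imaging cytometry.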
TDP1 block – blocks human tyrosyl-DNA phosphodiesterase 1; recombinant TDP1, AlphaScreen DNA substrate cleavage; Potency, µM (doses to about 130 µM), most hits filed as inhibitors; AID 485290; 0.28% of 350,000 active; also: nearly all actives have a fitted effect of over 40% in size
Target sequence (Q9NUW8 whole entry, looked up): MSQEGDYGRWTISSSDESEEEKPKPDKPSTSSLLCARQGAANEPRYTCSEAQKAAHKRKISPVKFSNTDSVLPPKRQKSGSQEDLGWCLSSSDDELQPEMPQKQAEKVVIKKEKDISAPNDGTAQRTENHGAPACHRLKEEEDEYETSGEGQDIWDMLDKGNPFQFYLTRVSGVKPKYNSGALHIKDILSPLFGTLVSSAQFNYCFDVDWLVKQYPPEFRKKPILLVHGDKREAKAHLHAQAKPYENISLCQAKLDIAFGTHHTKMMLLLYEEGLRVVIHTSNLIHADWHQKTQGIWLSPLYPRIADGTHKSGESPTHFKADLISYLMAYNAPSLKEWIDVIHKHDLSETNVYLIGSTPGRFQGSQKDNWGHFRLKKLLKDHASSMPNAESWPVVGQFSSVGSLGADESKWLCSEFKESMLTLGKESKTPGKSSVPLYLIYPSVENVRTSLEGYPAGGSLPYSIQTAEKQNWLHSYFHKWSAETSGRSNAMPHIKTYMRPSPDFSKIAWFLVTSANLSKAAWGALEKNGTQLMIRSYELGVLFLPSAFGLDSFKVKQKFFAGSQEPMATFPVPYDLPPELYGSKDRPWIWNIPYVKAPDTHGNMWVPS
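E. coli-derived human Tdp1, 1 nM final. Cpd preinc 15 min RT; substrate 15 nM final, 5 min RT; AS bead mix 10 ug/ml final, 10 min RT. Signal loss = tyrosine-FITC cleavage. No-enzyme wells = max signal.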
TDP1 cell CPT – growth inhibition of DT40 Tdp1-/-;hTDP1 cells with camptothecin (screen for TDP1 inhibitors); chicken DT40 Tdp1-/-;hTDP1 cells + 20 nM CPT, ATP luminescence, 48 h; Potency, µM (top dose mostly 46.2 µM), most hits filed as inhibitors; 12% of 420,000 active; AID 686979; also: nearly all actives have a fitted effect of over 55% in size
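Chicken DT40 Tdp1-/- cells stably complemented with human TDP1 were seeded at 400 cells/well in medium containing 20 nM camptothecin, exposed to pin-transferred compounds, and grown at 37 °C for at least 48 hr. Viability was read as ATP luminescence.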
IL-1B inflam inh – blocks inflammasome-driven IL-1 beta release | activity change, % at 57.5 µM | THP-1 LPS/ATP IL-1B secretion, AlphaLISA, 16 h; active compounds read low | 4.7% of 360,000 active | AID 743279; in the data active = activity change below about -50%; inconclusive = mostly about -30% to -49%
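THP-1 cells pretreated 1 hr with compounds (up to 57.5 uM final), then stimulated with LPS (250 ng/mL final) plus ATP (1.25 mM final); secreted IL-1B measured by AlphaLISA after 16 hr, decreased signal indicating inhibition.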
HepG2 tox – HepG2 cytotoxicity, counter-screen for TGF-b inhibitors; HepG2 CAGA-GFP viability, ATP luminescence, 18 h; Potency, µM (top dose mostly 46.1 µM), hits mostly cytotoxic; 0.76% of 410,000 active
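HepG2 CAGA-GFP cells (1000/well, DMEM with 1% FBS) received compound, then TGF-beta at 500 pg/mL final, and were incubated 18 hours at 37 degrees C. Viability was read by CellTiter-Glo luminescence. Media-only wells were set as complete cell-killing and DMSO as no toxicity.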
Hits are given with their value; n = inactive; u = inconclusive; x = not tested or not shown; [ ] = remark or other dose. Unless noted, calls follow the shape of the dose curve; as a rule, active = well fitted curve in the direction sought with a large enough effect; inconclusive = small, poorly fitted or top-dose-only effect, or another doubt; inactive = no such curve, though single readings can be large; an effect the other way counts as inactive or inconclusive.

SMILES | DT40 TDP1 no CPT | TGFb SMAD3 inh | TDP1 block | TDP1 cell CPT | IL-1B inflam inh | HepG2 tox
CCOc1ccccc1NC(=O)c1cc(SC)ccc1Cl | 18µM | n | n | u | n | n
CCCCc1cc(O)c(CCCC)c(O)c1 | 13µM | u | n | 21µM | u | n
COCCN1C(=O)c2[nH]nc(-c3ccccc3O)c2C1c1ccc(OCc2ccccc2)c(OC)c1 (centres undefined) | 8.2µM | u | n | u | x | n
COc1cc2oc3ccc(C#Cc4ccc(N)cc4)cc3c(=O)c2cc1OC | u | n | x | u | n | n
O=C(c1ccc2c(c1)N(Cc1cccc(Cl)c1)C(=O)c1ccccc1S2(=O)=O)N1CCCCCC1 | 23µM | u | n | 18µM | x | n
COc1ccccc1NC(=O)c1ncoc1-c1ccco1 | n | n | n | n | x | n
CC(OC(=O)C1CCCC1)C(=O)Nc1ccc(S(N)(=O)=O)cc1 (centres undefined) | u | n | n | n | n | n
COc1ccccc1Cn1c(C2CC(=O)N(c3ccccc3OC)C2)nc2ccccc21 (centres undefined) | u | 13µM | n | u | x | n
COc1ccc(C(=O)c2sc(Nc3cccc(OC)c3)c(C(=O)Nc3cccc(C)c3C)c2N)cc1 | 10µM | u | n | 18µM | n | n
Cc1nn(-c2ccccc2)c(C)c1NC(=O)COc1ccc(F)cc1Cl | 21µM | n | n | 23µM | n | n
CCCNc1nc(N2CCCC2)nc(N2CCCC2)n1 | 13µM | n | n | u | -65 | n
CCC(C)(C)NC(=O)C1CCN(S(=O)(=O)c2ccc3c(c2)CCCN3C(C)=O)CC1 | n | n | n | n | x | n
Cc1ccc2c(c1)C(c1ccccc1)N(C(=O)c1ccc(OC(C)C)cc1)CC(=O)N2 (centres undefined) | u | n | n | u | x | n
Cc1ccccc1NC(=O)CCN1CCN(C/C=C/c2ccccc2)CC1 | u | n | n | 20.6µM | u | n
O=C1C(=Cc2cccs2)C(=O)c2ccccc21 | n | n | n | n | n | n
Cc1ccc2c(c1)C(O)(c1c(C)[nH]c3ccccc13)C(=O)N2 (centres undefined) | n | n | n | n | n | n
COc1ccc(-c2ccc(C(=O)N3CCc4c(cnc(C)c4CNS(=O)(=O)N(C)C)C3)o2)cc1 | u | x | x | n[9.04 µM] | x | x
CCN(C(=O)COc1ccc(F)cc1Br)c1c(N)n(Cc2ccccc2)c(=O)[nH]c1=O | n | n | n | n | n | n
COc1ccc(-c2nn(-c3ccccc3)cc2C(=O)NC2CC2)cc1 | u | n | n | n | n | n
CCCCNC(=S)N/N=C/c1cc(C)ccc1C | 6.5µM | n | n | 5.2µM | n | n
CCNc1c(NC(=O)C2CCC(C)CC2)c(=O)oc2ccccc12 (centres undefined) | u | n | n | u | n | n
COCCn1c(=O)[nH]c2cc(C(=O)N3CCN(c4ccc(F)cc4)CC3)ccc2c1=O | u | u | n | u | x | n
NC(=O)c1sc(=S)n(-c2ccc(Br)cc2)c1N | n | 11µM | n | n | n | n
Cn1nc(CC(=O)NC2CCCCCCCCCCC2)c2ccccc2c1=O | 18µM | n | n | 18µM | n | n
COc1cc(-c2nc3ccc(N4CCN(C)CC4)cc3[nH]2)cc(OC)c1OC | u | n | n | u | -52 | n
COc1c(Cl)cccc1NC(=O)c1c(NC(=O)Cc2ccccc2)sc2c1CCCC2 | x | x | n | x | x | x
O=C(Nc1ccccc1)Nc1nnc(-c2ccccc2)o1 | u | n | n | 29µM | -102 | n
COC(=O)c1cc2c(cc1NC(=O)c1cnn(-c3ccccc3)c1-n1cccc1)OCO2 | n | n | n | n | x | n
COc1ccc2oc(=O)c(-c3ccccc3C(=O)N3CCOCC3)cc2c1 | n | n | n | n | n | n
